Screens (PubChem)
Shown are actives, neighbours in structure and some others; about 10% of the full set was active somewhere.
HP1b chromo inh: HTS for Inhibitors of HP1-beta Chromodomain Interactions with Methylated Histone Tails. Chromobox protein homolog 1 (Homo sapiens), P83916. Potency, µM (doses to about 114 µM), inactives show top-dose activity change, negative = inhibition, hits mostly inhibitors. AID 540317, 2011. 390,000 tested, 0.56% active. AlphaScreen HP1-beta / biotin-H3K9me3 peptide binding; note: nearly all actives have a fitted effect of over 70% in size
Target sequence (P83916 whole entry, looked up): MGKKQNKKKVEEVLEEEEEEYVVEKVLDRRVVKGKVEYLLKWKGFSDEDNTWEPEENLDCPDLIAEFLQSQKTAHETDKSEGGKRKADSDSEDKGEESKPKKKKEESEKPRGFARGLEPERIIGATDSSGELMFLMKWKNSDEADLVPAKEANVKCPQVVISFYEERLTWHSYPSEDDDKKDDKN
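Compound inhibition of the preformed complex between 50 nM HP1-beta and 50 nM biotinylated H3K9me3 peptide was read by AlphaScreen. Buffer was PBS pH 7.4 with 0.01% Tween-20. Incubations ran 30 min at room temperature, with 10 ug/mL donor/acceptor beads.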
L3MBTL1 inh: qHTS Assay for the Inhibitors of L3MBTL1; 230,000 tested, 0.66% active; Potency, µM (doses to about 57.1 µM), inactives show at the highest dose activity, negative = inhibition, usual class: inhibitors; AlphaScreen L3MBTL1–H3K9me1 peptide binding; Lethal(3)malignant brain tumor-like protein 1 (Homo sapiens), Q9Y468; note: % is set by controls: 0 for no effect and ±100 for the full control effect; nearly all actives have a fitted effect of over 60% in size
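L3MBTL1 50 nM + b-AHA-H3(1-15)K9me1 75 nM, 30 min RT; compound added, 30 min RT; streptavidin donor/Ni-chelate acceptor beads 10 ug/mL each final, 30 min RT dark; AlphaScreen read.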
GLS inhibitor: qHTS for Inhibitors of Glutaminase (GLS); GLS enzymatic activity, qHTS titration; AID 624170, 2012; 410,000 tested, 0.21% active; Glutaminase kidney isoform, mitochondrial (Homo sapiens), O94925; Potency, µM (titrated, usually from 45.5 µM), inactives show at the top dose activity change, negative = inhibition, most hits filed as inhibitors; note: % is set by controls: 0 for no effect and ±100 for the full control effect
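Compounds were pin-transferred onto hKGA, after which L-glutamine (1 mM solution) and a detection mix of glutamate oxidase, HRP and Amplex Red were added. Initial and 30 min RT fluorescence reads were collected.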
BAZ2B block: qHTS Assay for Inhibitors of BAZ2B; AID 504333, 2011; Potency, µM (top dose mostly 114 µM), for the others: at the top dose activity change, negative = inhibition, usual class: inhibitors; AlphaScreen BAZ2B-H3K14Ac peptide displacement; Bromodomain adjacent to zinc finger domain protein 2B (Homo sapiens), Q9UIF8; 360,000 tested, 4.4% active; note: % is set by controls: 0 for no effect and ±100 for the full control effect; nearly all actives have a fitted effect of over 60% in size
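AlphaScreen luminescence quantifies BAZ2B engagement of H3K14Ac peptide; the protein and biotinylated peptide are both at 50 nM final, buffer PBS pH 7.4 with 0.01% Tween-20, all steps at room temperature.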
G9a inh: qHTS Assay for Inhibitors of Histone Lysine Methyltransferase G9a; G9a H3K9 monomethylation, AlphaScreen, 2 h; Potency, µM (top dose mostly 102 µM), inactives show top-dose activity, negative = inhibition, hits mostly inhibitors; 350,000 tested, 8.8% active; note: % is set by controls: 0 for no effect and ±100 for the full control effect; nearly all actives have a fitted effect of over 75% in size
Target sequence (Q96KQ7 913-1193 limits assumed): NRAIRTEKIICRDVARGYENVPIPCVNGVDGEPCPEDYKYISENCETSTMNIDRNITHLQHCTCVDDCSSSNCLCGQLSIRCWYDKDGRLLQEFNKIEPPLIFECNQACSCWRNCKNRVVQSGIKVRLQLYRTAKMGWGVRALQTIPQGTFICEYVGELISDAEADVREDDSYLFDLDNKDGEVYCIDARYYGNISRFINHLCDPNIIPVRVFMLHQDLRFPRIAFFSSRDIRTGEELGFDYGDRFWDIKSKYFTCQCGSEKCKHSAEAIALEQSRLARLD
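Compounds were preincubated with 20 nM G9a for 15 min, after which biotinylated H3K9 peptide (500 nM) and SAM (20 uM) started a 2 h room-temperature reaction. Monomethylated product was quantified by antibody-based AlphaScreen chemiluminescence.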
JMJD2A Tudor inh: qHTS Assay for Inhibitors of JMJD2A-Tudor Domain; Lysine-specific demethylase 4A (Homo sapiens), O75164; AID 504339, 2011; Potency, µM (titrated, usually from 114 µM), for inactives: top-dose activity change, negative = inhibition, actives largely listed as inhibitors; AlphaScreen JMJD2A-Tudor / H3K4me3 peptide binding; 390,000 tested, 4.4% active; note: % is set by controls: 0 for no effect and ±100 for the full control effect; nearly all actives have a fitted effect of over 50% in size
Active calls of the source: *; ? = inconclusive; . = not tested or not shown; ! = not active in a repeat; [ ] = another dose, or the depositor's remark. Calls come from the whole dose curve; as a rule, active = well fitted curve in the direction sought with a large enough effect; inconclusive = small, poorly fitted or top-dose-only effect, or another doubt; inactive = no such curve, though single readings can be large; an effect the other way counts as inactive or inconclusive. Potency is the fitted concentration of half-maximal effect.

SMILES	HP1b chromo inh	L3MBTL1 inh	GLS inhibitor	BAZ2B block	G9a inh	JMJD2A Tudor inh
O=C(Nc1cccnc1)C1(F)C(F)(F)C(F)(F)C(F)(F)C(F)(F)C1(F)F	14%	7%	-7%	-31%	50µM*	79µM*
O=C(CN1CCSc2ccccc21)NCc1ccccc1F	10%[57 µM]	.	32%	-34%	-33%[59 µM]	-30%
COc1ccc(CCNCc2ccccc2N2CCCC2)cc1	-5%	.	36%	56µM*	?	20µM*
CC(C)(C)OC(=O)N1CCC(c2c(C(=O)NCc3ccco3)cnn2-c2ccc(F)cc2)CC1	13%	.	-8%	2%[57.1 µM]	?	-28%
O=C(Nc1ccc2nc3n(c(=O)c2c1)CCCCC3)C(=O)N1CCN(c2ccc(F)cc2)CC1	?	.	?	-20%	0%	20µM*
COc1ccc(N=C2C(=O)Nc3c(C)cccc32)cc1	-7%	-4%	-4%	?	50µM*	?
CCCCNC(=O)O[C@@H]1C[C@H]2CCCC(=O)N3CC[C@@H](C1)[C@@H]23	39%	0%	0%	-30%	-3%	-5%
CCC(=O)Nc1ccc(CC)cc1-c1nc2ccccc2n(CC(=O)Nc2cccc(Cl)c2)c1=O	31%	.	-8%	3%	-8%[59 µM]	-14%
CCOc1ccccc1CN(CCc1ccc2c(c1)OCO2)Cc1cccc(OC)c1OC	?	.	2%	50µM*	2.5µM*	4.5µM*
c1ccc(Sc2ncccn2)nc1	17%	7%	-2%	-2%	32µM*	-9%
CSc1nnc(-c2cccc(NC(=S)NN)c2)o1	12%	.	17%	?	7.9µM*	-21%
CCOC(=O)c1cnn(-c2ccc(C(=O)Nc3cccc(C(C)=O)c3)cc2)c1N	33%	.	-8%	0%	-1%[59 µM]	-3%
O=C(Nc1ccc(N2CCOCC2)cc1)c1ccncc1	7%	-25%	33%	-4%	-5%[59 µM]	-14%
COc1cc(OC)c(OC)cc1CNCc1ccco1	?	.	0%	?	28µM*	2.8µM*
Cc1nc2ncccn2c1-c1csc(Nc2ccc(O)cc2)n1	20%	-21%	-29%	?	11µM*	-25%
Cc1ccc(C(=O)c2sc(Nc3ccccc3F)c(S(=O)(=O)c3ccccc3)c2N)c(C)c1	-9%[57 µM]	.	-14%	?	-28%[59 µM]	?
COc1ccc(C(=O)/C(C#N)=N/Nc2cccc([N+](=O)[O-])c2)cc1	?	-28%	6%	40µM*	?	?
Cc1c(Cl)cccc1NS(=O)(=O)c1cc2c(cc1F)NC(=O)CC2	.	.	.	.	.	-20%
Cc1[nH]n(-c2ccccc2)c(=O)c1N=Nc1cccc(C(=O)O)c1	-8%	-7%	19%	-34%	.	?
O=C(CNCc1ccco1)Nc1ccc(Oc2ccccc2)cc1	7%	.	-6%	50µM*	14µM*	18µM*
CCC(C(=O)Nc1cc(C(F)(F)F)ccc1Cl)n1nc(C)c2sc3ccccc3c2c1=O (stereo unspecified)	43%	.	8%	2%	-36%[59 µM]	-1%
COc1ccc(NC(=O)CN(C)C(=O)c2ccc(N3CCOCC3)c([N+](=O)[O-])c2)cc1	5%	5%	4%	7%	20%	-21%
CC(=O)c1ccc(N2CCN(Cc3nc4ccccc4[nH]3)CC2)cc1	28%	.	-5%	-20%	39%	-21%
COc1ccccc1CN1CCN(C2CCN(C(=O)NC(C)C)CC2)C(=O)C1=O	24%	.	1%	-7%	-7%[12.7 µM]	9%
Oc1cc(O)c2c(c1)O[C@H](c1ccc(O)c(O)c1)[C@@H](O)C2	20%	.	76%	0%	28µM*!	-10%
SMILES	HP1b chromo inh	L3MBTL1 inh	GLS inhibitor	BAZ2B block	G9a inh	JMJD2A Tudor inh
COc1ccccc1/C=C1\SC(=S)N(C(C(=O)O)c2ccccc2)C1=O (stereo unspecified)	28%	-9%	26%	-36%	?	3%[11.4 µM]
OCCN(CC#CC(O)(c1ccccc1)c1cccc(F)c1)CCO (stereo unspecified)	-5%	12%	11%	79µM*	.	?
O=C(Cn1c(=O)n(-c2ccccc2)c(=O)c2c3c(sc21)CCC3)c1ccc(Br)cc1	-8%	.	1%	-16%	-8%[59 µM]	-27%
Cc1c(Cc2ccc3c(c2)OCO3)sc(NC(=O)c2cccc3ccccc23)c1C(N)=O	?	-3%	-18%	?	7.1µM*	?
O=C(NCCCCNC(=O)c1ccc(F)cc1)c1ccc(F)cc1	39%	5%	-11%	7%	22%	5%
CC(=O)C1=C(O)C(=O)N(c2cccc(C(=O)O)c2)C1c1ccc(F)cc1 (stereo unspecified)	18%	-3%	19%	?	25µM*	?
CCOC(=O)c1cccc(NC(=O)CN2C(=O)CC(C)(C)Sc3ccccc32)c1	12%	.	1%	-14%	-1%[59 µM]	-24%
N#CCCN/N=C(/Cc1nc2ccccc2[nH]1)c1ccc(Cl)cc1	.	.	.	-6%	?	.
Cc1ccc(C)c(Cn2c(=O)n(Cc3ccco3)c(=O)c3oc4ccccc4c32)c1	33%	.	?	-10%	-23%[59 µM]	-24%
CCOc1cc(CN2CCCCC2)ccc1OC	10%	-10%[11.4 µM]	0%	4%	-5%[59 µM]	-14%
Cc1cc(Br)ccc1NC(=O)c1sc2nc3n(c(=O)c2c1C)CCCC3	68%	.	-1%	18µM*	13µM*	79µM*
Cn1c(SCC(=O)Nc2ccc3nc(SCC(=O)N4CCCC4)sc3c2)nnc1-c1ccccc1	17%	?	-2%	56µM*	?	?
Cc1cc(C(=O)CSc2nc(N)cc(=O)[nH]2)c(C)n1-c1ccc(OC(F)F)cc1	2%	?	2%	-16%	-5%	-22%
COc1ccc2[nH]c3c(NCCC4=CCCCC4)ncnc3c2c1	-21%	.	0%	28µM*	-18%[59 µM]	50µM*
CCN(CC)S(=O)(=O)c1ccc2c(c1)NC(=O)C1CCCN21 (stereo unspecified)	29%	.	-1%	3%	-7%	5%
COc1ccc(OCC2CCNCC2)cc1	30%	.	-2%	-23%	50µM*	-20%
O=C(O)C(=O)Nc1nc(-c2ccc3c(c2)OCCO3)cs1	13%[57 µM]	.	-11%	?	32µM*	-22%
CSc1ccc(CCNC(=O)c2cc3cc(S(=O)(=O)N4CCCCC4)ccc3n2C)cc1	15%[57 µM]	.	3%	3%	6%[59 µM]	-17%
